Measurements published in PubChem BioAssay (NCI).
About 83,000 compounds went through this panel and 20% of them were active in at least one assay; those are over-represented in the sample as a whole.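 Growth was measured after 48 h exposure to one concentration of compound in 96-well plates. Values under 10 count as active.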 A number with no mark means an inactive call. Active and inactive are the calls of the source.

Tested on: OVCAR-8 ovarian
Assay: NCI-60 one-dose screen, 48 h (100 = growth as untreated, 0 = no growth, -100 = all killed)
Conditions: 10 µM unless noted
Procedure: Growth inhibition of the OVCAR-8 human tumor cell line is measured as a screen for anti-cancer activity. Cells are grown in 96 well plates and exposed to the test compound for 48 hours. Compounds are tested at a single concentration, which is 10^-5 M for most compounds. The reported endpoint is percent growth (GI% or GIPRCNT), where numbers from 0 - 100% represent growth inhibition, and numbers from -100% - 0 represent cell death. For example, a value of 40 represents 60% growth inhibition. A value of 0 means no net growth occurred over the course of the experiment. A value of -40 indicates 40% of cells at the beginning of the experiment died by the end of the experiment. A value of -100 means all cells are dead at the end of the experiment.
NCI-60 Human Tumor Cell Lines Screen was performed using the standard one-dose NCI protocol, which is described in more detail at https://dtp.cancer.gov/discovery_development/nci-60/default.htm.
Compounds with GIPRCNT values below 10 were considered active. Activity score was based on GIPRCNT using the following formula: […]
Score is 0 for GIPRCNT values of 100 or above, 50 for GIPRCNT values of 0, and 100 for GIPRCNT values of -100.

| Structure (SMILES) | growth |
| --- | --- |
| CCC(C)[C@H]1O[C@]2(CC[C@@H]1C)C[C@@H]1C[C@@H](C/C=C(\C)[C@@H](OC3C[C@H](OC)C(O[C@H]4C[C@H](OC)[C@@H](O)[C@H](C)O4)[C@H](C)O3)[C@@H](C)/C=C/C=C3\CO[C@@H]4[C@H](O)C(C)=C[C@@H](C(=O)O1)[C@]34O)O2 (stereo not given in full) | 42.4% |
| COC(=O)[C@@H]1CCCN1C(=O)[C@@H]1CCCN1C(=O)[C@@H](Cc1c[nH]c2ccccc12)NC(=S)Nc1cc(C(F)(F)F)cc(C(F)(F)F)c1 | 67.6% |
| CCCCCCCCCCCC(=O)[O][Sn]([CH2]CCC)([CH2]CCC)[CH2]CCC | -81.4% (active) |
| COc1cc(CNCCN2C(=O)c3ccc4c5c(ccc(c35)C2=O)C(=O)N(CCNCc2cc(OC)c(OC)c(OC)c2)C4=O)cc(OC)c1OC | -47.3% (active) |
| Cn1c2c(cc(S(=O)(=O)c3ccccc3)c1=O)CCc1c-2cnn1-c1cccc(Cl)c1 | 88.8% |
| COc1cc(-c2ccc3cc(OC)c(OC)c(OC)c3c2)cc(OC)c1OC | 78.4% |
| COc1ccc(OC)c(C2C(C#N)=C(N)Oc3cc(O)ccc32)c1 (stereo not given) | 100% |
| Cc1cc(Cl)c2c(Cl)ccc(Cl)c2n1 | 103% |
| O=C(Nc1ccccc1O)c1ccc(NS(=O)(=O)c2cccc3cccnc23)cc1 | 23.9% |
| CC1(C)N=C(N)N=C(N)N1c1cccc(/C=C/C=C/c2cccc([N+](=O)[O-])c2)c1 | 84.1% |
| Cn1cc(C(=O)NCCC(=N)N)cc1NC(=O)CN=C(N)N | 106% |
| O=C1CCC(N2C(=O)c3cccc(NCCOCCOCCNC(=O)c4cc5c(o4)C(=O)c4ccccc4C5=O)c3C2=O)C(=O)N1 (stereo not given) | 3.28% (active) |
| CCCCCn1c(=N)n(CC(O)COc2cccc(C)c2)c2ccccc21 (stereo not given) | 20.9% |
| C[C@H]1C(=O)C23CCC1C[C@@]21O[C@@H]2C(C)(C)C=CC(=O)C23COC1=O | 101% |
| O=[N+]([O-])c1cc2c(cc1Br)C1C(C3C2C(Cl)(Cl)C(Cl)=C(Cl)C3(Cl)Cl)C(Cl)(Cl)C(Cl)=C(Cl)C1(Cl)Cl (stereo not given) | 97% |
| NS(=O)(=O)c1cc(Br)c2c(c1)S(=O)(=O)NCN2 | 103% |
| CN1CCN(C)c2cncc(Br)c2C1=O | 102% |
| O=C(NC1CC1)c1cc2n(n1)CC(c1ccccc1)N2 (stereo not given) | 105% |
| CCOC(=O)c1sc(NC(=O)CN2CCC(Cc3ccccc3)CC2)nc1C | 110% |
| Cc1cc(O)cc2c1[C@H]1CC[C@]3(C)[C@@H](O)CC[C@H]3[C@@H]1C=C2 | 95.3% |

| Structure (SMILES) | growth |
| --- | --- |
| COc1cc(-c2nc3ccccc3o2)cc(CN2CCN(c3ccccc3)CC2)c1O | 78.3% |
| COc1cccc(C2CC(=O)Nc3cc4c(cc32)CCC4)c1OC (stereo not given) | 84.9% |
| COc1ccc(-n2ncc3c2ccc2cc(S(=O)(=O)c4ccccc4)c(=O)n(C)c23)cc1 | 65.4% |
| COc1ccc(-c2nc(Nc3ccc(F)cc3)nc(Nc3ccc4c(c3)nc(C)n4Cc3ccccc3)n2)cc1 | 17.9% |
| Nc1nc(N)c(C=Nc2ccc(Br)cc2)c(Nc2ccc(Br)cc2)n1 | 87.3% |
| O=c1oc2ccccc2cc1-c1csc(N/N=C/c2cc3ccccc3nc2Cl)n1 | 103% |
| CC(=O)Nc1ccccc1-c1n[nH]c(=O)[nH]c1=O | 106% |
| CC(=O)N(CC(O)CO)c1c(I)c(C(=O)NCCO)c(I)c(C(=O)NCC(O)CO)c1I (stereo not given) | 95.9% |
| COC(=O)c1c2c(c(C)[n+]([O-])c1C)C(=O)C=C(NCc1cccc(Cl)c1)C2=O | -14.4% (active) |
| Cc1nn(CC(=O)O)c2c1C(=O)CC(C)(C)C2 | 104% |
| COc1ccccc1/C=C/C(=O)/C=C/c1ccccc1O | 2.91% (active) |
| COC1(OC)C2(Cl)C=C(c3ccccc3)C1(Cl)C(Cl)=C2Cl (stereo not given) | 93.8% |
| COc1cc2cc(Oc3ccc(NC(=O)Nc4cccc(C(F)(F)F)c4)cc3)c(C)nc2cc1OCCN1CCCCC1 | -38.7% (active) |
| O=C1c2ccccc2-c2nnc(-c3ccc(Br)cc3)cc21 | 77.7% |
| O=C1C(OCCOc2ccccc2)=C(OCCOc2ccccc2)C(=O)c2ccccc21 | 86.8% |
| CCN1CCN(c2ccc(Nc3ncc4ccc5ncn(C(C)C)c5c4n3)nc2)CC1 | 13.6% |
| CCOC(=O)C(CC(c1ccccc1)N1CCCCC1)[N+](=O)[O-] (stereo not given) | 87.1% |
| Cl.Fc1c[c-]c(-c2ccccn2)c(F)c1.[Pt].c1ccc([PH+](CC[PH+](c2ccccc2)c2ccccc2)c2ccccc2)cc1 | -29.1% (active) |
| C=CC(=O)N1CC2(CCC(n3nc(-c4ccc(Oc5ccccc5)cc4)c4c(N)ncnc43)CC2)C1 | -36.5% (active) |
| CCN(CC)c1ccc(/C=C(\C#N)c2cc3ccccc3[nH]2)cc1 | 63.4% |
